Reference: PubChem BioAssay (Tox21)
Inconclusive results are not listed. Active and inactive are the calls of the source. Unless noted, calls come from the whole dose curve.

What was measured:
[1] = qHTS assay to identify small molecule antagonists of the vitamin D receptor (VDR) signaling pathway - cell viability counter screen (AID 743225; active = well fitted curve in the direction sought with a large enough effect in the repeat runs; an effect the other way counts as inactive or inconclusive; note: nearly all actives have a fitted effect of over 50% in size)
How it was run: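 Cytotoxicity toward the VDR-bla HEK 293T line was scored by ATP-based CellTiter-Glo luminescence, read in the wells already used for the beta-lactamase readout after 16 h compound treatment under 3 nM 1-alpha,25-dihydroxyvitamin D3 stimulation.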

[2] = qHTS assay to identify small molecule agonists of the NFkB signaling pathway (AID 1159509; active = well fitted curve in the direction sought with a large enough effect in the signal ratio in the repeat runs, not every such curve was filed as active; the % refers to the signal ratio; note: series mostly up to about 61 µM)
How it was run: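 After overnight attachment, reporter cells received test compounds, DMSO or positive controls and were incubated 5 hr at 37 C. FRET substrate was then added for 1.5 hr at room temperature before dual-emission fluorescence reading.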

[3] = qHTS assay to identify small molecule agonists of the NFkB signaling pathway - cell viability counter screen (AID 1159515); note: series mostly up to about 61 µM; nearly all actives have a fitted effect of over 55% in size
How it was run: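 NFkB-bla ME-180 cells, 2,000/well, were plated overnight at 37 C, 5% CO2, then exposed to compounds in DMSO for 5 hr. After the bla FRET read, CellTiter-Glo was added to the same wells; luminescence was read after 30 min at room temperature.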

[4] = qHTS assay to identify small molecule agonists of the endoplasmic reticulum stress response signaling pathway (AID 1159516; active = well fitted activation curve with a large enough effect in the signal ratio in the repeat runs, not every such curve was filed as active; the % refers to the signal ratio)
How it was run: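 CellSensor ESRE-bla HeLa cells, carrying a beta-lactamase reporter driven by the ER stress response element, were plated overnight and exposed to compounds for 5 hr at 37 C. Reporter activity was read as FRET substrate fluorescence after 2 hr at room temperature.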

[5] = qHTS assay to identify small molecule agonists of the endoplasmic reticulum stress response signaling pathway - cell viability counter screen (AID 1159517); note: series mostly up to about 61 µM; nearly all actives have a fitted effect of over 50% in size
How it was run: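 Cells, HeLa ESRE-bla; density, 1,500/well; dosing, 5 hr at 37 C, 5% CO2; readout, CellTiter-Glo luminescence after 30 min RT.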

[6] = qHTS assay to identify small molecule antagonists of the retinoid-related orphan receptor gamma (ROR-gamma) signaling pathway - cell viability counter screen (AID 1159520; active = well fitted curve in the direction sought with a large enough effect in the repeat runs; an effect the other way counts as inactive or inconclusive; note: nearly all actives have a fitted effect of over 50% in size)
How it was run: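 Cytotoxicity was read from cellular ATP (CellTiter-Glo luminescence) after 16 hr at 37 C with 1 uM doxycycline induction. The inducer was added 2 hr after compound transfer to Tet-on ROR gamma CHO cells.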

[7] = molecular target: Nuclear receptor ROR-gamma (Homo sapiens) (UniProt P51449); experiment: qHTS assay to identify small molecule antagonists of the retinoid-related orphan receptor gamma (ROR-gamma) signaling pathway (AID 1159521; active = well fitted curve in the direction sought with a large enough effect in the repeat runs; an effect the other way counts as inactive or inconclusive;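 note: CHO cells with doxycycline inducible ROR-gamma driving an RORE luciferase reporter; top concentration of the series differs between compounds; nearly all actives have a fitted effect of over 50% in size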)
How it was run: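 Readout: ONE-Glo luciferase luminescence, 30 min at room temperature. System: Tet-on RORγ CHO, RORE-LUC. Sequence: compound 2 h, doxycycline 1 uM final, 16 h at 37 C.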

[8] = qHTS assay to identify small molecule agonists of the AP-1 signaling pathway - cell viability counter screen (AID 1159525); note: nearly all actives have a fitted effect of over 55% in size
How it was run: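 Luminescent ATP readout (Cell Titer Glo, 30 min RT), normalised to DMSO and tetra n-octyl ammonium bromide controls. Cells were ME-180 AP-1-bla in 0.5% dialyzed FBS Opti-MEM, with a 5 h, 37 °C compound exposure.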

[9] = qHTS assay to identify small molecule agonists of the AP-1 signaling pathway (AID 1159526)
[10] = molecular target: Retinoic acid receptor RXR-alpha (Homo sapiens) (UniProt P19793); experiment: qHTS assay to identify small molecule agonists of the RXR signaling pathway (AID 1159527); note: nearly all actives have a fitted effect of over 35% in size
How it was run: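 Reporter activation is measured as beta-lactamase activity via FRET substrate cleavage (emission 460/530 nm) in HEK 293T cells expressing an RXR-alpha-driven bla construct, following 16 hr compound exposure at 37 C.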

Measured: Potency

Chain of Retinoic acid receptor RXR-alpha (Homo sapiens) (P19793 whole entry, looked up): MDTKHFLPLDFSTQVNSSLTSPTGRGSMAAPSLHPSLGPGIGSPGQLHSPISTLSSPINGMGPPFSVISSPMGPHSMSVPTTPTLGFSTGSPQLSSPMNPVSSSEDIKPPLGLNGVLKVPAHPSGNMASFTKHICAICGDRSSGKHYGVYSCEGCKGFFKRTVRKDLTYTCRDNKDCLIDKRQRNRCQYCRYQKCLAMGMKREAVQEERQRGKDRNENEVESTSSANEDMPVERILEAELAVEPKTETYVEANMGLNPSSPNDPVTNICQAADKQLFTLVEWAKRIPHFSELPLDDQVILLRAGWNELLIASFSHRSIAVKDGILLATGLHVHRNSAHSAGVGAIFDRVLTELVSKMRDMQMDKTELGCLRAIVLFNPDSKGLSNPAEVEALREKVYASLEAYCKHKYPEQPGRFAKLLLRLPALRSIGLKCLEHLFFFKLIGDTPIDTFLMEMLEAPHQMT

C=C[Si](C)(C)O[Si](C)(C)C=C
inactive: all assays above

CCC1Nc2cc(Cl)c(S(N)(=O)=O)cc2S(=O)(=O)N1 (centres undefined)
not listed: [1]
inactive: all other assays above

CC(C)COC(=O)CCCCC(=O)OCC(C)C
inactive: all assays above

NC(=O)C1(N2CCCCC2)CCN(CCCC(=O)c2ccc(F)cc2)CC1
inactive: all assays above

Cc1ccccc1OCC1CO1 (centres undefined)
not listed: [1]
inactive: all other assays above

CC1=CC[C@H](CC=O)C1(C)C
inactive: all assays above

O=C1NC2NC(=O)NC2N1 (centres undefined)
not listed: [1]
inactive: all other assays above

CC(=O)Nc1ccc(C)cc1
not listed: [1]
inactive: all other assays above

CNC(=O)NC
not listed: [1]
inactive: all other assays above

CCC(O)C(C)(C)C (centres undefined)
inactive: all assays above

CCCCC(C)C(=O)O (centres undefined)
not listed: [1]
inactive: all other assays above

CCCCOC(=O)[C@@H](C)Oc1ccc(Oc2ccc(C(F)(F)F)cn2)cc1
inactive: all assays above

Cc1cccc(NC(=S)N(C)C)c1
inactive: all assays above

CC(C)(C)c1ccc(C=O)cc1
inactive: all assays above

CCC(C)(C)C1CCC(=O)CC1
inactive: all assays above

CCCCCCCCCCCCC1CO1 (centres undefined)
inactive: all assays above

CCCCCCCCCOCC1CO1 (centres undefined)
inactive: all assays above

CC(C)CCCCCCOC(=O)C1CCCCC1C(=O)OCCCCCCC(C)C (centres undefined)
inactive: all assays above

CCCCOC(=O)C(C)OC(=O)CCC (centres undefined)
inactive: all assays above

Cc1ccc(C(=O)C(=O)O)cc1C
inactive: all assays above

CCCCC/C=C/CC(=O)OC
inactive: all assays above

Cc1ncc([N+](=O)[O-])n1CC(O)CCl (centres undefined)
inactive: all assays above

CNC(=O)C(c1ccccc1)c1ccccc1
inactive: all assays above

CCC(CO)CO
inactive: all assays above
